# From PubChem BioAssay (NCATS)
# Inconclusive results are not listed. The source made the active and inactive calls. Unless noted, calls follow the shape of the dose curve; as a rule, active = well fitted curve in the direction sought with a large enough effect; inconclusive = small, poorly fitted or top-dose-only effect, or another doubt; inactive = no such curve, though single readings can be large; an effect the other way counts as inactive or inconclusive.
# How the values were obtained:
# [1] = target: Calcium and integrin-binding protein 1 (Homo sapiens) (UniProt Q99828); assay: Primary qHTS for Identification of Calcium Integrin Binding Protein 1 (CIB1) Competitor (AID 1508620); details: CIB1-GST / FITC-alphaIIb peptide fluorescence polarization; series mostly up to 57.7 µM;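 also: GST tagged CIB1 binding a fluorescein labelled alphaIIb integrin peptide tracer; top concentration of the series differs between compounds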
# Outline: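 Fluorescence polarization competition: GST-tagged CIB1 (1 uM final) preincubated with compound 15 min at room temperature, then FITC-labelled alphaIIb peptide (100 nM final) added. After 15 min at room temperature, polarization read at Ex 480/Em 540.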
# [2] = target: Calcium and integrin-binding protein 1 (Homo sapiens) (UniProt Q99828); assay: Confirmatory qHTS for Identification of Calcium Integrin Binding Protein 1 (CIB1) Competitor (AID 1508617); details: CIB1 binding competition assay, biochemical qHTS; series mostly up to 114 µM; also: potency is read from the fitted curve at half-maximal effect; nearly all actives have a fitted effect of over 65% in size
# Outline: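 FP competition: CIB1-GST (1 uM final) in 5 mM HEPES pH 7.4, 125 mM NaCl, 5 mM CaCl2, 0.01% Tween20 preincubated 15 min RT with compounds (up to 114 uM), then FITC-alphaIIb peptide (100 nM), 15 min RT; Ex 480/Em 540.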
# [3] = target: Cytochrome P450 2D6 (Homo sapiens) (UniProt P10635); assay: Cytochrome P450 family 2 subfamily D member 6 (CYP2D6) small molecule antagonists: luciferase biochemical (cell-free) qHTS assay (AID 1645840; active = well fitted curve in the direction sought with a large enough effect in the repeat runs; an effect the other way counts as inactive or inconclusive; also: potency is read from the fitted curve at half-maximal effect; nearly all actives have a fitted effect of over 55% in size); details: P450-Glo CYP2D6 enzyme, luciferin luminescence, 1 h; series mostly up to 57.4 µM
# Outline: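 P450-Glo luminescent screen: recombinant CYP2D6 enzyme–proluciferin substrate mix preincubated with compound 10 min at room temperature, then NADPH regeneration added for 1 h at room temperature. Detection reagent added for 20 min; luciferin light read as relative luminescence units.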
# [4] = target: Cytochrome P450 2C9 (Homo sapiens) (UniProt P11712); assay: Cytochrome P450 family 2 subfamily C member 9 (CYP2C9) small molecule antagonists: luciferase biochemical (cell-free) qHTS assay (AID 1645842; active = well fitted curve in the direction sought with a large enough effect in the repeat runs; an effect the other way counts as inactive or inconclusive; also: potency is read from the fitted curve at half-maximal effect; nearly all actives have a fitted effect of over 55% in size); details: P450-Glo CYP2C9 enzyme assay, luciferin luminescence; series mostly up to 57.4 µM
# Outline: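 Luminescence, after 20 min with luciferin detection reagent, reflected CYP2C9 turnover during a 1 h NADPH-driven reaction at 37C. Enzyme-substrate mix contained 0.4% bovine serum albumin and was preincubated with compound 10 min at room temperature.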
# [5] = Primary qHTS for inhibitors of nuclear receptor binding SET domain protein 2 (NSD2) in an isogenic RCH-ACV NSD2 p.E1099K mutant (9B) (AID 1645876); details: RCH-ACV NSD2 E1099K (9B) viability, CellTiter-Glo, 72 h; series mostly up to 44.9 µM; also: nearly all actives have a fitted effect of over 70% in size; also: potency is read from the fitted curve at half-maximal effect
# [6] = qHTS to identify inhibitors of the type 1 interferon - major histocompatibility complex class I in skeletal muscle: primary screen against the NCATS Mechanism Interrogation Plate v5.0 (MIPE) Libary (AID 1347411); details: iHSKM cells + IFN-b, HiBiT-tagged MHC-I luminescence, 24 h; series mostly up to 45.8 µM; also: nearly all actives have a fitted effect of over 65% in size
# Outline: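 Immortalized human C25cl48 myoblasts with HiBit knocked into endogenous HLA-B*08:01 were stimulated with 4.0 ng/ml IFN-beta and exposed to compounds (11-point 1:3 titration, top 46 uM final) for 24 hrs at 37 C; HiBiT lytic luminescence measured.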
# [7] = Primary qHTS for small molecule stabilizers of the endoplasmic reticulum resident proteome: Secreted ER Calcium Modulated Protein (SERCaMP) assay (AID 1508630); details: SH-SY5Y GLuc-SERCaMP (Gaussia luciferase released on ER calcium loss) secretion, thapsigargin, luminescence; series mostly up to 38.4 µM
# Outline: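 GLuc-SERCaMP-expressing SH-SY5Y cells, pretreated 16 h with compound, are challenged with thapsigargin to empty ER calcium stores; after 4 h, coelenterazine is added directly to the medium and luminescence is imaged.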
# [8] = Primary qHTS for inhibitors of nuclear receptor binding SET domain protein 2 (NSD2) in an RCH-ACV wild type WT cells (2C) (AID 1645877); details: RCH-ACV (leukaemia line) NSD2 WT (2C) viability, CellTiter-Glo, 72 h; series mostly up to 44.9 µM; also: potency is read from the fitted curve at half-maximal effect; nearly all actives have a fitted effect of over 70% in size
# [9] = target: N-terminal Xaa-Pro-Lys N-methyltransferase 1 (Homo sapiens) (UniProt Q9BV86); assay: Confirmatory qHTS for Inhibitors of N-terminal methyltransferase 1 (NTMT1): MTaseGlo Assay (AID 1645874); details: NTMT1 enzyme, MTase-Glo SAH luminescence; also: potency is read from the fitted curve at half-maximal effect; nearly all actives have a fitted effect of over 65% in size
# Outline: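 NTMT1 (125 nM) preincubated 15 min with compound and 100 uM SAM, then 1 uM SPKRIA peptide added for 30 min at room temperature. SAH detected by MTase-Glo luminescence; normalized to no-enzyme and DMSO controls, fitted to 4-parameter Hill.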
# Sequence of Calcium and integrin-binding protein 1 (Homo sapiens) (Q99828 whole entry, looked up): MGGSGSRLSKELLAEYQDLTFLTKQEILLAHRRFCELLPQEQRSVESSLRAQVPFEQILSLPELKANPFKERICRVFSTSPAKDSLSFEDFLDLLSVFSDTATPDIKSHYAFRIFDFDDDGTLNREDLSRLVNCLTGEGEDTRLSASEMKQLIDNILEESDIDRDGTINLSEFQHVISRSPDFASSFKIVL
# Sequence of N-terminal Xaa-Pro-Lys N-methyltransferase 1 (Homo sapiens) (Q9BV86 whole entry, looked up): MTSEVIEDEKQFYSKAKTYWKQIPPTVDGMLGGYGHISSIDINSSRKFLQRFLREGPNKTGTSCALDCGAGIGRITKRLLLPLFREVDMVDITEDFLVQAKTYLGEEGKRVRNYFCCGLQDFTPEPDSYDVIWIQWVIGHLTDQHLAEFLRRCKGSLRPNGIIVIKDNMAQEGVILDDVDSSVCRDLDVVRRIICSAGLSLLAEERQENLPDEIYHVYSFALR
# Sequence of Cytochrome P450 2C9 (Homo sapiens) (P11712 whole entry, looked up): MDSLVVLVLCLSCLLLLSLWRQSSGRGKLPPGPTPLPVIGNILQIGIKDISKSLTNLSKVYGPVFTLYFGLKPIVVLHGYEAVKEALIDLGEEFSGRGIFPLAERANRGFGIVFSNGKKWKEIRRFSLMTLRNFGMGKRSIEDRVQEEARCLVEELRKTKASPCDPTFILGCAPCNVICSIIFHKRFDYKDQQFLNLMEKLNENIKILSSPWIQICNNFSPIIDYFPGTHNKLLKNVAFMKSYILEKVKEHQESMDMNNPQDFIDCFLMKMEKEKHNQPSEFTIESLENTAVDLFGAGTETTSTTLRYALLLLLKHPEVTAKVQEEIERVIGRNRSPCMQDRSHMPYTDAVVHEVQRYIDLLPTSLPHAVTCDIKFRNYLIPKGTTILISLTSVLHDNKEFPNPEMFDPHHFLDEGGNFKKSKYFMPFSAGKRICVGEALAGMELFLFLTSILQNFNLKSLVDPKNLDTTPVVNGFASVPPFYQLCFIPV
# Sequence of Cytochrome P450 2D6 (Homo sapiens) (P10635 whole entry, looked up): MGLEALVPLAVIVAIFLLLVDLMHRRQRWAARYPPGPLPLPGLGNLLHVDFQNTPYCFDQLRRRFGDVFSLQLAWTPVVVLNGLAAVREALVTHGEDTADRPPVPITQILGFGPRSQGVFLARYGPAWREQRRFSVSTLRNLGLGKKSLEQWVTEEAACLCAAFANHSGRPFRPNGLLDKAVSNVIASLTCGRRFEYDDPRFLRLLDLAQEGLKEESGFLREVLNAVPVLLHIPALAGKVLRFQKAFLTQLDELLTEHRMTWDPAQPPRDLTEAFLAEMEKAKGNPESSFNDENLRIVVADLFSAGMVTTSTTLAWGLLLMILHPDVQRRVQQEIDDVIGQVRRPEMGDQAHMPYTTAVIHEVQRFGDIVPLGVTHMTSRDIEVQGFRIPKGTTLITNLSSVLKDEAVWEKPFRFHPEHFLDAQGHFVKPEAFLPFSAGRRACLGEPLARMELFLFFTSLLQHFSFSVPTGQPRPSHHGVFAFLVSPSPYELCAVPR
smiles,measurement,setting,value
CCCCCN=C(N)NN=Cc1c[nH]c2ccc(OC)cc12,Potency,[1],inactive
Cc1coc2c1C(=O)C(=O)c1c-2ccc2c(C)cccc12,Potency,[2],39.8 µM (active)
same,Potency,[1],inactive
same,Potency,[3],3.38 µM (active)
same,Potency,[4],9.52 µM (active)
same,Potency,[5],inactive
C[N+](C)([O-])CCNc1ccc(NCC[N+](C)(C)[O-])c2c1C(=O)c1c(O)ccc(O)c1C2=O,Potency,[6],inactive
same,outcome,[7],inactive
same,Potency,[5],0.0525 µM (active)
same,Potency,[8],0.0372 µM (active)
CN1CCCN(C(=O)c2cccc(-c3ccc(C=C4C(=O)Nc5ccc(Cl)cc54)o3)c2)CC1,Potency,[2],35.5 µM (active)
same,outcome,[7],inactive
same,Potency,[9],9.16 µM (active)
same,Potency,[5],0.206 µM (active)
Cc1cc(-c2nnc3n2CCCCC3)c(C)n1-c1ccccc1,Potency,[1],inactive
